In the library only some 6.7% were active in any assay of this set; here they are far more common.
KB-3-1 tox = kills parental KB-3-1 adenocarcinoma cells; KB-3-1 viability, CellTiter-Glo ATP luminescence, 72 h; Potency, µM (doses to about 46.1 µM), usual class: cytotoxic; actives 1.4% (n = 400,000); AID 1347075; note: % is set by controls: 0 for no effect and ±100 for the full control effect; nearly all actives have a fitted effect of over 60% in size
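Cytotoxicity in the drug-sensitive parental line KB-3-1 was scored as loss of CellTiter-Glo luminescence following 72 h incubation with compound. Values come from curve fitting of normalized concentration-response data.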
MCF10A rerep = induces DNA re-replication in MCF 10a normal breast cells; Potency, µM (highest dose often 46.1 µM), inactives show at the top dose activity, positive = re-replication, usual class: activators; MCF 10A DNA re-replication, Hoechst nuclear intensity, 48 h; AID 624296; actives 2.9% (n = 350,000); note: % of control where 0% means no effect; nearly all actives have a fitted effect of over 50% in size
SW480 rereplic = DNA re-replication induction in SW480 cells; Potency, µM (top dose mostly 46.1 µM), for inactives: top-dose re-replication activation, actives largely listed as activators; actives 1.8% (n = 340,000); SW480 DNA re-replication, Hoechst DNA content imaging, 48 h; note: % of control where 0% means no effect; nearly all actives have a fitted effect of over 55% in size
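Image-based read-out: total Hoechst fluorescence of nuclei (405 nm excitation, 500-530 nm emission), with hits raising the fraction of high-intensity nuclei. SW480 colon cells incubated 48 hr with compounds at 37 C.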
PINK1 modulator = changes PINK1 expression; PINK1 immunofluorescence, high-content cytometry, 24 h; Potency, µM (titrated, usually from 76.6 µM), for inactives: at the highest dose activation (PINK1 increase), actives largely listed as activators; actives 0.2% (n = 410,000); AID 624263; active = well fitted activation curve with a large enough effect; inconclusive = small, poorly fitted or top-dose-only effect; cell line not stated here; note: % of control where 0% means no effect; nearly all actives have a fitted effect of over 65% in size
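Measures PINK1 amount and localization on or inside mitochondria by immunofluorescence. Stable cells get compounds at 5 concentrations for 24 hours before fixation and staining; CCCP controls included.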
KB-V1 MDR tox = kills drug-selected multidrug resistant KB-V1 cells | AID 1347076 | Potency, µM (highest dose often 46.1 µM), hits mostly cytotoxic | actives 3.4% (n = 400,000) | KB-V1 MDR cells viability, CellTiter-Glo, 72 h; note: % is set by controls: 0 for no effect and ±100 for the full control effect; nearly all actives have a fitted effect of over 60% in size
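Potencies derive from concentration-effect curves fitted to normalized luminescence (CellTiter-Glo) of KB-V1 cells treated for 72 h at 37 degrees C in phenol-red-free DMEM containing 10% FBS.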
* marks the source's active call; other numbers are inactive results; i = inactive; ? = inconclusive; nt = not tested or not shown; [ ] = remark or other dose. Unless noted, calls come from the whole dose curve; as a rule, active = well fitted curve in the direction sought with a large enough effect; inconclusive = small, poorly fitted or top-dose-only effect, or another doubt; inactive = no such curve, though single readings can be large; an effect the other way counts as inactive or inconclusive. Potency is the fitted concentration of half-maximal effect.

SMILES | KB-3-1 tox | MCF10A rerep | SW480 rereplic | PINK1 modulator | KB-V1 MDR tox
CCSc1n[nH]c2nc3c(c(=O)n12)C1(CCCC1)Cc1ccccc1-3 | i | ? | -2% | 9% | i
CC(=O)Oc1ccc(C2=Cc3ccc(OC(C)=O)cc3OC2C)cc1 (centres undefined) | ? | 4.1µM* | ? | -3% | ?
CCCn1c(NC(=O)c2ccco2)nc2ccccc21 | i | -11% | -8% | nt | 15µM*
O=C(COC(=O)CNC(=O)c1ccccc1)NC(=O)NC1CCCCC1 | i | 7% | -1% | 3% | i
CO/N=C/c1ccc(N2CCN(C(=O)c3ccc(C)cc3)CC2)c([N+](=O)[O-])c1 | ? | 19% | 1% | -9%[38.3 µM] | 9.2µM*
Cc1cc(NC(=O)c2ccco2)ccc1NC(=O)c1ccco1 | ? | -2% | -5% | 0% | 23µM*
CC[n+]1ccc(C[n+]2ccccc2)c2ccccc21 | i | 1% | -3% | -1% | i
CCc1ccc(NC(=O)CSc2nc(C)c(C(=O)Nc3ccccc3)c(-c3ccc(OC)c(OC)c3)c2C#N)cc1 | i | nt | nt | 3% | i
c1ccc(-c2oc3ncnc(NCCCN4CCOCC4)c3c2-c2ccccc2)cc1 | ? | ? | 8% | -2% | ?
Cc1csc(=O)n1CCC(=O)OCC(=O)N(C)c1c(N)n(Cc2ccccc2)c(=O)[nH]c1=O | i | nt | nt | 1% | i
Cc1ccc(C)c(N2CCN(C(=O)C3CCCN(S(=O)(=O)c4c(C)noc4C)C3)CC2)c1 (centres undefined) | ? | 9% | 3% | 1% | i
N#Cc1cccc(N2[C@@H](Cc3cc4ccccc4n3Cc3ccccc3)COC[C@H]2Cc2ccc3ccccc3c2)c1 | i | nt | nt | 0% | i
Cc1cc(C)c(NC(=O)Cn2c(=O)oc3cc(S(=O)(=O)N4CCCCCC4)ccc32)c(C)c1 | nt | nt | nt | 0% | nt
CN(C)[C@H]1CCN([C@@H]2CS(=O)(=O)N[C@H]2COCc2ccccc2)C1 | i | nt | nt | 3% | i
N#C/C(=C\c1c(F)cccc1Cl)C(=O)NC1CC1 | i | ? | ? | 3% | i
COc1cc(NC(=O)c2cccc(C)c2)ccc1NC(=O)c1cc2ccccc2o1 | i | 2.6µM* | 15% | 9% | i
Cc1ccc(-c2cc(C(=O)NCCCN3CCOCC3)c3ccc(Cl)c(C)c3n2)cc1 | i | ? | 21µM* | -1% | i
CC(C)CCCC(C)C1CCC2C3CC[C@H]4CC(=O)CC[C@@]4(C)C3CC[C@@]12C (some centres undefined) | nt | nt | nt | -1% | nt
CCSc1nnc(NC(=O)CSc2nc3c(c(=O)n2C)SC(C)C3)s1 (centres undefined) | i | -4% | 3% | nt | 2.9µM*
Cc1cc(N2CCN(C(c3ccccc3)c3ccccc3)CC2)n2ncnc2n1 | i | ? | -10% | -2% | ?
C(=Nn1cnnc1)c1ccc2c(c1)CCC2 | 16µM* | nt | nt | -1% | ?
COc1ccc(CSCC(=O)NCCC(C)C)cc1 | i | 5% | -4% | 3% | i
CCc1ccc(NC(=O)CSC2=Nc3ccccc3C3=NC(CC(=O)NCc4cccs4)C(=O)N23)cc1 (centres undefined) | i | nt | nt | 0% | ?
COCCOC(=O)c1c(N)n(CCCN2CCOCC2)c2nc3ccccc3nc12 | i | -8% | -5% | -1% | i
COc1cccc(C(C)(O)c2nc(-c3ccc(C)c(C)c3)cs2)c1 (centres undefined) | i | nt | nt | 6% | i
SMILES | KB-3-1 tox | MCF10A rerep | SW480 rereplic | PINK1 modulator | KB-V1 MDR tox
COc1ccc(NC(=O)C(C)SCc2ccccc2)cc1OC (centres undefined) | i | 10% | -82% | 3% | 23µM*
CCc1ccc(NC(=S)Nc2cccc3cnccc23)cc1 | ? | 2% | 6% | 0% | 21µM*
CN(Cc1nc2ccccc2c(=O)[nH]1)C(=O)c1cccc(S(=O)(=O)N2CCc3ccccc32)c1 | i | ? | 3% | 0% | 16µM*
c1cncc(-c2nc(N3CCOCC3)c3ccccc3n2)c1 | i | -23% | 10% | nt | ?
Cc1ccccc1CS(=O)(=O)CCC(=O)NCCCN1CCN(c2ccccc2F)CC1 | i | ? | -1% | 3% | i
COc1ccc(-c2nnc(-c3cc4ccccc4oc3=O)o2)cc1 | i | -1% | 2% | 1%[38.3 µM] | i
COc1cc(C(=O)N=c2sccn2C)c([N+](=O)[O-])cc1OC | i | 0% | -15% | 1% | i
CC1=NN(c2ccccc2)C(=O)/C1=C/N(C)C | i | -1% | 4% | 1% | i
Cc1ccc(S(=O)(=O)N2CCCCC2CCNC(=O)C(=O)NC2CC2)cc1 (centres undefined) | i | 7% | 4% | 3% | 8.2µM*
COc1ccc([C@H]2CC(=O)C=C(c3ccc(OC)cc3OC)C2)cc1 | 0.82µM* | ? | 13µM* | 4% | 1.5µM*
O=[N+]([O-])c1cnn(-c2nc(-c3ccco3)cc(C(F)(F)F)n2)c1 | i | 15% | 18µM* | 4% | i
CN(C)S(=O)(=O)c1cccc(NC(=O)CSc2nncn2-c2ccccc2)c1 | ? | 0.65µM* | -47% | 2% | i
Cc1cc(C(=O)COc2cccnc2[N+](=O)[O-])c(C)n1Cc1cccs1 | ? | ? | 11% | 3% | ?
COc1ccc(S(=O)(=O)N2CCCCCC2)cc1N(C)S(=O)(=O)c1ccc(Cl)cc1 | i | 4% | 0% | -5%[38.3 µM] | 21µM*
Cc1cc2c(C)cc(=O)[nH]c2cc1NC(=O)CCl | ? | 12µM* | 21µM* | 4% | ?
O=C(NC(=S)NCc1ccccc1)c1ccccc1F | i | 5% | -3% | nt | i
Cc1oc(C)c2c(=O)ccc3c(c12)OC(N)=C(C#N)C3c1ccc(F)cc1 (centres undefined) | i | 12% | -4% | 25% | i
COC(=O)C1=CN(Cc2ccc(C)cc2)C=C(C(=O)OC)C1c1ccc(F)c(F)c1 | i | 23µM* | 4.6µM* | 0% | ?
CC1CCN(CCCNC(=O)c2cc3c(s2)-c2ccccc2OC3)CC1 | 23µM* | 5.8µM* | 84% | -1% | i
Cc1ccc(Cc2c(-c3ccc(C#N)cc3)nc3c4ccccc4ccn23)cc1 | i | nt | nt | 3% | ?
CCOC(=O)c1c(C)[nH]c(C)c1S(=O)(=O)N1CCCC(C(=O)N2CCN(c3cccc(C)c3C)CC2)C1 (centres undefined) | i | nt | nt | -1% | i
COc1ccc(-c2cn(-c3ccc(C)c(C)c3)c(=S)[nH]2)cc1OC | i | 9% | 0% | -1% | i
CC(=O)C1=C(C)N(c2ccccc2)C(=O)C1(NS(=O)(=O)c1ccc(N)cc1)C(F)(F)F (centres undefined) | i | 12% | ? | 0% | i
CCN(CC)C(=O)CN1C(=O)C2(OCC(C)(C)CO2)c2ccccc21 | i | 2% | 3% | 1% | 16µM*
